# DRD3 antagonist = qHTS of D3 Dopamine Receptor Antagonist: qHTS; D(3) dopamine receptor (Homo sapiens), P35462; D3R cells, DiscoveRx beta-arrestin luminescence, antagonist mode; hits give low values; max response, negative = inhibition, %; 360,000 tested, 2.5% active; in the data active = max response below about -50%; inconclusive = no clear call, values can overlap the other calls
#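 Cells expressing the human receptor were seeded at 1500 cells/well, incubated overnight at 37 degrees C in 5% CO2, then exposed to library compounds with dopamine controls for 90 minutes at 37 degrees C before luminescent detection.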
# PI5P4Ka inh = qHTS for Inhibitors of phosphatidylinositol 5-phosphate 4-kinase (PI5P4K); max response, %; 330,000 tested, 1.2% active; PI5P4Kalpha enzyme, ADP-Glo luminescence, 60 min; hits give low values; active = max response of -50% or lower; inconclusive = between -30% and -50%; inactive = -30% or higher; note: value at the top dose of about 77 µM
# Target sequence (P48426 whole entry, looked up): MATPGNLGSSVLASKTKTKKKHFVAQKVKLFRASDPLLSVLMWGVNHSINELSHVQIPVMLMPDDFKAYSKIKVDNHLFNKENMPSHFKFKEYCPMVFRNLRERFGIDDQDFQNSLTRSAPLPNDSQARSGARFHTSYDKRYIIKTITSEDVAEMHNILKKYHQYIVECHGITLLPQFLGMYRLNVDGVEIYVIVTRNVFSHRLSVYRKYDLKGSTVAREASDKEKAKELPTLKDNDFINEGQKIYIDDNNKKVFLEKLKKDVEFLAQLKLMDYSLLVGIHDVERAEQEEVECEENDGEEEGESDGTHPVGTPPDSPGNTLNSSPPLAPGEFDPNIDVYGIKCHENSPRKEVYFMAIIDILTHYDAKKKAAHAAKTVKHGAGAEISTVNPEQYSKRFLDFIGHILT
#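 ADP-Glo luminescence end-point read after a 60 min room-temperature kinase reaction of PI5P4Kalpha plus substrate, initiated with ATP at 5 microM final. Buffer: 0.038 M HEPES pH 7.4, EGTA, 0.1% CHAPS, 5% DMSO.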
# LDHA inh = qHTS assay for inhibitors of human lactate dehydrogenase. L-lactate dehydrogenase A chain (Homo sapiens), P00338. activity change, % (values are at about 110 or 230 µM). 480,000 tested, 0.15% active. purified LDHA, NADH/diaphorase-resazurin fluorescence; hits give low values; in the data active = activity change below about -30%; inconclusive = mostly about -25% to -30%
#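 Human LDH5 (2 nM) was incubated with 0.06 mM NADH and 0.2 mM pyruvate for 5 min at room temperature in Tris pH 7.4. Remaining NADH was coupled through diaphorase/resazurin, and resorufin fluorescence was read at 0 and 20 min.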
# PI4K2A inh = qHTS for small molecular inhibitors of PI4K2A. purified PI4K2A, ADP-Glo luminescence, 1 h; hits give low values. activity change, negative = inhibition, % at 76.9 µM. 420,000 tested, 0.13% active; in the data active = activity change below about -50%; inconclusive = mostly about -30% to -49%
#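 PI4K2A activity was measured by ADP-Glo luminescence: enzyme (4 ug/mL stock) and phosphatidylinositol (1.2 mM stock) in Tris pH 7.5/MgCl2/EGTA/Triton X-100 buffer were reacted with ATP (300 microM stock) for one hour at ambient temperature.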
# DRD3 agonist = qHTS of D3 Dopamine Receptor Agonist: qHTS | 410,000 tested, 0.58% active | max activation, % | AID 652048, 2013 | D3R DiscoveRx beta-arrestin cells, luminescence, 90 min | D(3) dopamine receptor (Homo sapiens), P35462; in the data active = max activation above about 30%
#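 Cells at 1500/well, incubated overnight, then treated with pinned compounds (dopamine as control) for 90 min at 37 degrees C. DiscoveRx reagent added for 30 - 60 minutes at room temperature; luminescence read.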
# A number is an active result; – = inactive; ? = inconclusive; · = no result shown; ! = a repeat was not active. In the library only some 3.3% were active in any assay of this set; here they are far more common.
SMILES,DRD3 antagonist,PI5P4Ka inh,LDHA inh,PI4K2A inh,DRD3 agonist
O=C(CSc1nc2ccccc2c(=O)[nH]1)c1ccc(O)c(O)c1,–,-56,–,–,–
Cc1ccc2nc3c(c(N)c2c1)CCN3C,?,–,–,–,–
COc1cc([N+](=O)[O-])cc(/C=N/NC(=O)C(C)Nc2ccccc2C)c1O (configuration not stated),-98,–,–,–,–
C=CCNc1nc(C(=O)OCC(=O)c2ccc(F)cc2)cs1,–,?,–,–,–
Cc1[nH]c2ccccc2c1C(=O)CN1C(=O)NC2(CCOc3ccccc32)C1=O (configuration not stated),·,·,–,·,·
CC1=C(C(=O)OCc2ccccc2)C(c2ccc3ccccc3c2)NC(=O)N1CCCC(=O)O (configuration not stated),–,-101,–,–,–
Cc1n[nH]c(=S)n(NC(=O)CC(=O)Nn2c(=S)[nH]nc(C)c2=O)c1=O,-86,–,–,–,–
O=C(Nc1ccc(-n2cccn2)c(F)c1)C1CCCN(C(=O)c2ccco2)C1 (configuration not stated),·,·,–,·,·
COc1ccccc1C(=O)NC1=Nc2ccccc2N=C(C)C1c1ccccc1 (configuration not stated),·,·,–,·,·
Cc1ccc(-c2nc3cc(NC(=O)c4ccc5c(c4)OCO5)ccc3o2)c(C)c1,·,·,–,·,·
CC(O)CNCCNCc1c(OCc2ccccc2)ccc2ccccc12 (configuration not stated),?,·,–,–,–
Cc1sc2c(c1C)c1nc(-c3ccco3)nn1c(=O)n2Cc1ccccc1,·,·,–,·,·
CCOC(=O)N1CCN(C(=O)c2ccc(Cn3c(=S)[nH]c4cc(OCC)c(OCC)cc4c3=O)cc2)CC1,–,–,–,–,–
CSCCCN1CCCC(CO)(Cc2ccccc2F)C1 (configuration not stated),-56.2,–,–,–,–
C(=C\n1nnc2ccccc21)/c1ccc[nH]1,–,-77,–,–,–
COc1ccc(C(=O)Nc2ccc(NC(=O)c3ccccn3)cn2)cc1,–,–,–,–,–
CCOC(=O)CN(C(=O)CSc1nnc(CNc2ccc(F)cc2)o1)c1ccccc1,-80,–,–,–,–
COc1ccc(-n2nnnc2C(CCc2ccccc2)N2CCN(C/C=C/c3ccccc3)CC2)cc1 (configuration not stated),-76.1,–,–,–,–
Cc1cc(NC(=O)c2cccc(C(=O)Nc3cc(C)on3)n2)no1,–,–,–,–,–
Cc1cccc(C)c1N1CCN(C(c2cc3ccccc3o2)c2nnnn2C(C)(C)C)CC1 (configuration not stated),–,–,–,–,–
CCCCOc1ccc(NC(=O)C(C)C)c2cccnc12,·,·,–,·,·
CC(=O)c1ccc(OCC(O)CN2CCN(Cc3ccc4c(c3)OCO4)CC2)cc1 (configuration not stated),-51!,–,–,–,–
CCC1(O)CC(C)N(C)CC1C (configuration not stated),·,·,–,·,·
COc1ccc(C(NC(=O)C2CCN(CCOc3ccccc3)CC2)c2ccccn2)cc1 (configuration not stated),?,–,–,–,–
O=C(Nc1cc(Br)c(O)c(Br)c1)c1cccc(NC(=O)c2ccco2)c1,–,–,–,–,–
SMILES,DRD3 antagonist,PI5P4Ka inh,LDHA inh,PI4K2A inh,DRD3 agonist
CCOC(=O)N1CCC(n2c(=O)[nH]c3cc(Cl)ccc32)CC1,·,·,·,–,·
COc1ccc(-c2nc(C#N)c(N(C)CCC#N)o2)cc1,·,·,–,·,·
O=C(O)c1cccc(NC(=S)NC(NC(=O)c2cccc([N+](=O)[O-])c2)C(Cl)(Cl)Cl)c1 (configuration not stated),–,–,–,–,–
OCCNCCOc1ccccc1-c1ccccc1,-75.9,–,–,–,–
N#Cc1nc(-c2cccs2)oc1N1CCCCC1,·,·,–,·,·
COc1cccc(C(C)=C2SC(=S)NC2=O)c1,–,-71,–,–,–
Cc1sc2nc(CSc3ccccc3)nc(N3CCN(C)CC3)c2c1C,-93,–,–,–,–
C=CCNC(=O)/C(C#N)=C/c1c(N2CCN(c3cccc(Cl)c3)CC2)nc2c(C)cccn2c1=O,-59,–,–,–,–
CCN(CC)CCCN(C(=O)c1ccco1)c1nc(-c2ccc(C)cc2)cs1,?,–,–,–,–
COCCNC(=O)c1c(C)cc(C)cc1C,-77,–,–,–,–
Cc1nn2c(=O)cc(COc3ccc(/C=C(\C#N)C(=O)Nc4ccc(F)cc4)cc3)nc2s1,·,·,–,–,78
O=C(NCc1ccc(CN2CCCC2)cc1)c1cc(S(=O)(=O)N2CCCC2)ccc1Cl,·,·,–,·,·
O=C(O)c1cc(-c2ccc(/C=C3/SC(=S)N(Cc4ccccc4)C3=O)o2)ccc1Cl,–,?,–,–,–
COc1ccc(CCNC(=O)c2c(C)noc2C)cc1,-99.9,·,–,–,–
Cn1c(=O)c2[nH]c(Cc3cccc4ccccc34)nc2n(C)c1=O,–,–,–,–,36
CCOC(=O)CN(C(=O)CSc1nnc2c(n1)[nH]c1ccc(OC)cc12)c1ccc(F)cc1,-65,–,–,–,–
CN(C)C(=S)c1ccc2c(c1)OCO2,·,·,–,·,·
O=C(NNC(=S)Nc1ccc(C(=O)O)c(O)c1)c1ccncc1,–,-85,–,–,–
COc1ccc(N=Nc2cc(C)c(O)c(CN3CCCCC3)c2)cc1,–,–,–,–,–
N#Cc1ccc(N)cc1OCCCN1CCCCC1,-52,–,–,–,–
CCCCn1c(=O)[nH]c(=O)c2c1nc(CN1C(=O)c3ccccc3S1(=O)=O)n2CCC,–,–,–,–,–
CCCOc1ccc(-c2ccc(C(=O)O)cc2)cc1,·,·,–,·,·
Cc1oc(-c2cccs2)nc1CN1CCC(CO)(CCOc2ccccc2)CC1,-89.0,–,–,–,–
CCc1ccccc1Oc1nc(NCc2ccccc2)nc2ccsc12,-51.7,–,–,–,–
CC[C@]12c3[nH]c4ccc(Cl)cc4c3CCN1C(=O)[C@@H](CC(=O)NCCCn1ccnc1)C[C@@H]2C(=O)N1CCN(C(=O)c2ccco2)CC1,–,–,–,–,49.3
SMILES,DRD3 antagonist,PI5P4Ka inh,LDHA inh,PI4K2A inh,DRD3 agonist
C=C[C@@]1(C)C[C@H](OC(=O)CSC(C)(C)CNC(=O)[C@@H](N)C(C)C)[C@@]2(C)C(C)CC[C@@]3(CCC(=O)[C@@H]32)[C@H](C)[C@H]1O (some centres not stated),·,·,–,·,·
CCN(CC)CCCN(C(=O)c1ccco1)c1nc(-c2ccc(Cl)cc2)cs1,-50,–,–,–,–
COc1ccccc1CNCC(O)(c1ccc(Cl)cc1)c1ccc(Cl)cc1,-83.1,·,–,–,–
Cc1ccc(C(=O)CSc2nc(C)cc(=O)[nH]2)cc1,–,–,–,–,–
COc1ccc2[nH]c3c(=O)n(Cc4ccc(C(=O)N5CCCCCC5)cc4)c(=S)[nH]c3c2c1,–,–,–,–,–
O=C(O)CCc1ccc(S(=O)(=O)Nc2ccc(-c3ccccc3)cc2)cc1,·,·,–,·,·
